Values joined by “and” are separate entries in the source; they are usually repeats but may differ in a detail not shown here. Equal values may be shown once. Records with an inconclusive call do not appear. Values without a mark were called inactive. Active and inactive are the calls of the source. The call rests on the fitted dose curve; in most records, active means well fitted cell-killing curve with a large enough effect; inconclusive means small, poorly fitted or top-dose-only effect; inactive means flat fitted curve, though single readings scatter.

The assay can be described thus: Cellular viability qHTS for adrenocortical cancer (ACC) cell line NCI-H295R (AID 1963990). Further: nearly all actives have a fitted effect of over 60% in size. Conditions: CellTiter-Glo ATP luminescence, 48 h; series mostly up to 46.1 µM; activity change, negative = viability loss: at the top concentration. The source says: PI: Naris Nilubol, MD Surgical Oncology Program, National Cancer Institute (NCI) National Institute of Health (NIH), Bethesda, Maryland Adrenocortical cancer (ACC) is a rare malignancy with poor survival outcomes and few treatment options. Currently, mitotane is the only FDA-approved therapy for ACC. Although adjuvant radiation therapy is rarely utilized, it has the potential to improve survival in select cases. Through a quantitative high-throughput drug screen (qHTS), we identified auranofin (AF), a thioredoxin reductase (TXNRD) inhibitor, as a promising candidate drug. This study aims to evaluate whether AF can enhance the efficacy of radiation therapy in the treatment of ACC. Two human ACC cell lines, SW-13 and NCI-H295R, were screened using the National Center for Advancing Translational Sciences (NCATS) Pharmaceutical Collection (NPC) and the Mechanism Interrogation PlatE (MIPE) library (~4,991 compounds). CellTiter-Glo (Cat # G7570, Promega, Madison, WI) was utilized to measure cell viability. Described herein are the results of the corresponding viability assay.
PROTOCOL TABLE (as described by Inglese J, Shamu CE and Guy RK. 2007) SEQUENCE No. (e.g., 1, 2, 3, etc.); […] (e.g., Cells, Incubation, Reagent, etc.); VALUE; DESCRIPTION. 1; Cells; 5 uL; white, solid-bottom, 1536-well tissue-culture treated plates. 2; Time; overnight culture at 37C with 5% CO2. 3; Compounds and control; 23 nL; Kalypsis pin tool (Wako USA) equipped with a 1536-well pin head to transfer to the assay plates. 4; Time; 48 hours; 37C with 5% CO2. 5; Reagent; 4 uL; CellTiter-Glo luminescent substrate mix. 6; Time; 20 min at room temperature. 7; Detection; Luminescence; ViewLux plate reader NOTES (numbers refer to Sequence numbers above) 1. NCI-H295R cells were harvested from a T175 flask and resuspended in ITS-supplemented DMEM serum-free medium at a concentration of 300 000 cells/mL. Then 5 uL of resuspended cells were dispensed into each well of white, solid-bottom, 1536-well tissue-culture-treated plates using a multidrop combi dispenser. The plates were covered with stainless steel gasket lids. 2-3. The plates were cultured overnight at 37C with 5% CO2. Twenty-three nL of compounds (eight selected concentrations from the NPC / MIPE) or positive control (10 mM stock of bortezomib) in DMSO was transferred to each well of the assay plate using a pin tool (Kalypsys, San Diego, CA, USA). The final concentration of the compounds in the 5 uL assay volume ranged from 0.5 nM to 46 uM. 4-6. After 48 hours of incubation at 37C and 5% CO2, 4 uL of CellTilter-Glo luminescent substrate mix (Promega, Madison, WI, USA) was added to each well. Then the plates were incubated for 20 minutes at room temperature. 7. After incubation, luminescence was measured using a ViewLux plate reader (PerkinElmer, Waltham, MA, USA) with a clear filter was used to measure the number of metabolically competent cells. To determine compound activity in the qHTS assay, the titration-response data for each sample was plotted and modeled by a four-parameter logistic fit yielding IC50 and efficacy (maximal response) values. Raw plate reads for each titration point were normalized relative to positive control ([…], 100% inhibition) and DMSO-only wells (basal, 0%). REFERENCES: Inglese J, Shamu CE and Guy RK, Reporting data from high throughput screening of small molecule libraries, Nature Chemical Biology, 2007, 3(8): 438-441. doi.org/10.1038/nchembio0807-438.
For `O=C(Nc1nc2cccc(-c3ccc(CN4CCS(=O)(=O)CC4)cc3)n2n1)C1CC1`, the Potency is 28.2 µM (active).

In the case of `CC(=O)[C@H]1CC[C@H]2[C@@H]3CC=C4C[C@@H](O)CC[C@]4(C)[C@H]3CC[C@]12C`, the Potency entry was “inactive”.

Take `CCN(CCO)CCCC(C)Nc1ccnc2cc(Cl)ccc12` (stereo not given): the activity change, negative = viability loss was 1.42% [at 3.81 µM] and 0.71% [at 3.81 µM].

As for `COc1cc([C@@H]2c3cc4c(cc3[C@H](O)[C@H]3COC(=O)[C@H]23)OCO4)cc(OC)c1OC`, the Potency is 7.3 nM (active) and 50.1 nM (active).

For the compound `CN=C(NC#N)Nc1ccc(C2=NNC(=O)CC2C)cc1` (stereo not given), the “activity change, negative = viability loss” value is -0.276%.

`CN1CCc2c(c3ccccc3n2Cc2ccc(C(=O)NO)cc2)C1`: the Potency was 28.2 µM (active).

Take `CCN(CC)C(=S)SSC(=S)N(CC)CC`: the Potency is 44.7 µM (active).

`c1cncc(CN2CCC(n3ncc4c(N5CCOCC5)nc(-c5ccc6[nH]ccc6c5)nc43)CC2)c1`: the Potency is 3.55 µM (active).

With `CCCCCCCCCCCCCCCCN`, the “activity change, negative = viability loss” value was -12.9%.

As to `C[N+]1(C)CCC(=C(c2ccccc2)c2ccccc2)CC1`, the “activity change, negative = viability loss” value is -4.97%.

For `CCOC(=O)c1ccc(C#Cc2ccc3c(c2)C(C)(C)CCS3)nc1`, the “activity change, negative = viability loss” value is -19.5%.

Take `Cc1cccc(Nc2ccncc2S(=O)(=O)NC(=O)NC(C)C)c1`: the “activity change, negative = viability loss” value is -10.5%.

Turning to `Nc1ccccc1NC(=O)c1ccc(CNc2nccc(-c3cccnc3)n2)cc1`, the Potency is 0.355 µM (active).

Take `COc1cc(NS(=O)(=O)c2ccc(N)cc2)nc(OC)n1`: the “activity change, negative = viability loss” value was -11.3%.

For the compound `CCN(CCCCOC(=O)c1ccc(OC)c(OC)c1)C(C)Cc1ccc(OC)cc1` (stereo not given), the “activity change, negative = viability loss” value was -14.4%.

As to `O=c1[nH]c2cc(C(F)(F)F)c(N3CCOCC3)cc2n(CP(=O)(O)O)c1=O`, the “activity change, negative = viability loss” value is -24%.

As to `C[C@]12C=CC(=O)C=C1[C@@H](F)C[C@@H]1[C@@H]2[C@@H](O)C[C@@]2(C)[C@H]1CC[C@]2(O)C(=O)CO`, the “activity change, negative = viability loss” value was -0.767%.

Turning to `CC[C@@]1([C@@H]2O[C@@H]([C@H]3O[C@@](O)(CO)[C@H](C)C[C@H]3C)C[C@H]2C)CC[C@H]([C@]2(C)CC[C@]3(C[C@H](O)[C@@H](C)[C@@H]([C@@H](C)[C@@H](OC)[C@H](C)C(=O)O)O3)O2)O1`, the Potency is 0.715 µM (active).

On to `OC[C@@H](O)[C@@H](O[C@@H]1O[C@H](CO)[C@H](O)[C@H](O)[C@H]1O)[C@H](O)[C@@H](O)CO`, for which the “activity change, negative = viability loss” value is 0.276%.

In the case of `CC(C)COC(=O)c1ccc(N)cc1`, the “activity change, negative = viability loss” value was -6.37%.

As for `CC(=O)O[C@]1(C(C)=O)CC[C@H]2[C@@H]3C=C(Cl)C4=CC(=O)[C@@H]5C[C@@H]5[C@]4(C)[C@H]3CC[C@@]21C`, the “activity change, negative = viability loss” value is 2.09%.

Consider `Cc1nc([C@](C)(O)CO)sc1-c1cnc(N)c(O[C@H](C)c2cc(F)ccc2-n2nccn2)c1`, for which the Potency is 2.82 µM (active).

`Cc1cc(NS(=O)(=O)c2ccc(N)cc2)nc(C)n1`: the “activity change, negative = viability loss” value is -5.15%.

For `C#Cc1cccc(Nc2ncnc3cc(OCCOC)c(OCCOC)cc23)c1`, the Potency is 6.51 µM (active).

Regarding `O=C(OC1C[C@H]2CC[C@@H](C1)[N+]21CCCC1)C(O)(c1ccccc1)c1ccccc1` (stereo not given in full), the “activity change, negative = viability loss” value was -5.55%.

Turning to `CO[C@H]1O[C@@H]2O[C@@]3(C)CC[C@H]4[C@H](C)CC[C@@H]([C@H]1C)[C@@]24OO3`, the “activity change, negative = viability loss” value is 5.25%.

With `CCC(=O)O[C@]1(C(=O)SCF)[C@H](C)C[C@H]2[C@@H]3C[C@H](F)C4=CC(=O)C=C[C@]4(C)[C@@]3(F)[C@@H](O)C[C@@]21C`, the “activity change, negative = viability loss” value is -29.1%.

Consider `CCc1cccc2c3c([nH]c12)[C@@](CC)(CC(=O)O)OCC3`, for which the “activity change, negative = viability loss” value is -10.9%.

On to `CO[C@@]1(NC(=O)CSC[C@@H](N)C(=O)O)C(=O)N2C(C(=O)O)=C(CSc3nnnn3C)CS[C@@H]21`, for which the “activity change, negative = viability loss” value is -14.5%.

Take `Cc1ccccc1C(C(=O)NC1CCCCC1)N(C(=O)Cn1ccnc1C)c1cccc(F)c1` (stereo not given): the “activity change, negative = viability loss” value was -14.5%.

Regarding `Clc1ccc2ncc(-c3cccc(NC4CNC4)n3)n2c1`, the “activity change, negative = viability loss” value is -25.9%.

For `Cn1ncc2cc(-c3cnc(N)c(Cl)c3N3CCC4(CCNC4=O)CC3)ccc21`, the “activity change, negative = viability loss” value is -28.3%.

Turning to `CCOc1cc(OCC)c(C(=O)CCC(=O)O)cc1OCC`, the “activity change, negative = viability loss” value was 1.29%.

Turning to `Cc1ccc([N+](=O)[O-])cc1S(=O)(=O)N(C)/N=C/c1cnc2ccc(Br)cn12`, the Potency is 0.282 µM (active).

With `CC(=O)NCCCCCC(=O)O`, the “activity change, negative = viability loss” value is -9.2%.

For `COc1ccc(S(=O)(=O)Nc2cc(-c3csc(C#N)c3)ccc2C)cc1`, the Potency is 0.0794 µM (active).

On to `COc1cc(C=O)ccc1O`, for which the “activity change, negative = viability loss” value was -0.238%.

Consider `COc1cc2c(NC3CCN(C(C)C)CC3)nc(C3CCCCC3)nc2cc1OCCCN1CCCC1`, for which the Potency was 12.6 µM (active).

On to `COc1ccc(S(=O)(=O)N[C@@H](CNc2nc(C)nc(N3CCC(c4ccc5c(n4)NCCC5)CC3)c2C)C(=O)O)cc1`, for which the “activity change, negative = viability loss” value was -17.7%.

Take `c1ccc(-c2nn3c(c2-c2ccnc4cc(OCCN5CCOCC5)ccc24)CCC3)nc1`: the “activity change, negative = viability loss” value is -11.5%.

The record behind these values is PubChem BioAssay (NCATS).
